Publication PMC12136788
The full ranking holds about 24,000 sequences; the median of “enrichment r” is about 0.99, and the highest 2% start at about 3.7. Only a sample is shown.

B1: chr18:56819859:56819860:+_ENSG00000166562_ENST00000588875|hu_mus|FALSE|FALSE (ssRNA)
RNA: GGGAGUUCUACAGUCCGACGAUCAACCUUGAUUACUCUGUGAACUAUCGGAAUGUCUCUUCCUUCAACCUUAAAAACAACUAUUUCACCAGCUCUGAUGGGGUCCUCCCGGAAAUUCGUGAGGAACAGCAGAUCUCCUCUGUGCAACAGAGGAUUGAGCAUCA
B2: 224577001_224577121_2655_3pUTR_ENSG00000162923_ENST00000295024|human|control|control (ssRNA)
RNA: GGGAGUUCUACAGUCCGACGAUCCGGGCAAGGCUAGAAUCCAUGAACCAAGCUGCAAAGAUCUCAAGCUAAAUAAGGCGGAAAGAUUUGGAGAAACAAAAGAAGGAAAUUCUUUCCUAUCCAAUGUAUACUCUUCAGACUAAUCAACAGAGGAUUGAGCAUCA
B3: chr2:62099399:62099400:-_ENSG00000115484_ENST00000544079|hu_hu|FALSE|FALSE (ssRNA)
RNA: GGGAGUUCUACAGUCCGACGAUCGUAGGAUUCCAUACCACUCAGUGUUCGUGAAUAUUCAGUUAAUCGUAGGGCCAACUCUAUUUCUGGAGCACCACCUCCUGCAAUAAGAGCCCUCUUCUUCACUAAACAACGAAUAACACACAACAGAGGAUUGAGCAUCA
B4: chr13:30086970:30086971:-_ENSG00000139514_ENST00000380752|hu_mus|FALSE|FALSE (ssRNA)
RNA: GGGAGUUCUACAGUCCGACGAUCAGGCCCUGUGUAGGCUGGGGAAGUGUGCUACCACUAGGCUACACGCCUGUCCAGCCCCACUAACUCUUCCAUUCUCAAGAAUCUUCCAAAGCAGAGGAAAGACAGGGCCAUCAGUCUACCCAACAGAGGAUUGAGCAUCA
B5: 101904251_101904371_108_5pUTR_ENSMUSG00000058655_ENSMUST00000169681|mouse|control|control (ssRNA)
RNA: GGGAGUUCUACAGUCCGACGAUCGGAGAGAGAACGCAAAGGACCCGGAUGAGGCAGUCACGUGAUUAUAGCGGGCGCGACGGGCUUGGAGACGUGAAACCAGGAGGGGGCGGGGAGCCGAGGACGGAGGCAGAAGGCGGGGCGCAACAGAGGAUUGAGCAUCA
B6: 125499526_125499646_756_3pUTR_ENSMUSG00000091337_ENSMUST00000164756|mouse|control|control (ssRNA)
RNA: GGGAGUUCUACAGUCCGACGAUCCUGUGAGACCAAAGAGGAACGAUUUGGUCUUUUUCUCCUCGCGAUUCUCAGGUUUAACACUCCUCCUUCCUCGAUUCUCCUUUUCCACAAUGCAUGGUCAUUCACUGUCCCGUCUUCUAUCAACAGAGGAUUGAGCAUCA
B7: 19967392_19969057_911_3pUTR_ENSMUSG00000002428_ENSMUST00000002502|mouse|control|control (ssRNA)
RNA: GGGAGUUCUACAGUCCGACGAUCUCCCAGAAUGGUGGUAGUUCUUUACUGUUCUCUCGUGCGAUCAUCCAAGCUAGAGCUUGUUUUUGGUGUGGAAGCAACGGUGUUUCAAUAGCCUCAGCUGGUUCCAUUUCAACAGUUCUACAACAGAGGAUUGAGCAUCA
B8: chrX:21990627:21990628:+_ENSG00000102172_ENST00000404933|hu_hu|FALSE|FALSE (ssRNA)
RNA: GGGAGUUCUACAGUCCGACGAUCCACCCGCCCAGUACUGUCCUGACUCAAUUCUUUCAUUCUUUCCUCUACUUUGUUCAAAAUACUGUCGAUCUCUUCUUUGCCUUGCGCAUCACCAUCAUAACUCUGAAGGUCCAGCAACACCAACAGAGGAUUGAGCAUCA
B9: chr14:102516957:102516958:+_ENSG00000197102_ENST00000360184|hu_mus|motif|central (ssRNA)
RNA: GGGAGUUCUACAGUCCGACGAUCCCAUCAACCCUUCCACACCGUUAAGGAUGAAUGAAGGUUAAAUAUUGGGAGUUUCCGGUUCCAGAAAGAGGACUGGAGAAAAGUCUAGCUUUACUCAGUGCACAGAACGGCAACUCCACGCAACAGAGGAUUGAGCAUCA
B10: chr18:67943652:67943653:+_ENSMUSG00000079614_ENSMUST00000025421|mus_hu|FALSE|FALSE (ssRNA)
RNA: GGGAGUUCUACAGUCCGACGAUCAGUUGUCCUUUUAACCCAGUGGCUCUGUCCUCGCAGUUUAUCAUUUGAUUCUCCUACUAUUUCUUCCCAUACAGCAGCUGUUCGGUCAAAAGAACAGGAAGCCAAAACCUGCCCAAAUUCCAACAGAGGAUUGAGCAUCA
B11: chrX:20185780:20185781:-_ENSG00000177189_ENST00000379565|hu_mus|motif|central (ssRNA)
RNA: GGGAGUUCUACAGUCCGACGAUCUUUGGUUAUAGUAAACAGGACAGCGCUGGCCUCUCGCUCUGAGAAAAACUUCUGUCGGAGAAUCUUAUCCAGCAAUUCACCUCCUUUCAUAAGUUCUGUUACUACAUACACAUAUUUUCCCAACAGAGGAUUGAGCAUCA
B12: chr11:77843920:77843921:+_ENSMUSG00000037791_ENSMUST00000049167|mus_hu|motif|central (ssRNA)
RNA: GGGAGUUCUACAGUCCGACGAUCUUUUUUAUAUACAGAAUACAGGAAAGUUUCUGUAAAGUCUAAAACAUUACAAUUACGGUGUACAUUGGUACUGGUUGUGGGGGUGGGAGGAGAGGAGGGAACCAGGGGCAGGAGGAAGAGCAACAGAGGAUUGAGCAUCA
B13: chr1:167252050:167252051:+_ENSMUSG00000040836_ENSMUST00000111450|mus_mus|motif|central (ssRNA)
RNA: GGGAGUUCUACAGUCCGACGAUCGGAUACCAUUGAAGACAAGAGCCACAUGGUGGCUUCCCUUUCACAUCCACCAUCUCGGGUCCUCCUGAUGCCCCAGCCACAUCUCCAUCUGCUUCUAACGUGUGCUUUCGAAGCCUCGUUCAACAGAGGAUUGAGCAUCA
B14: chr12:96259795:96259796:+_ENSG00000139343_ENST00000266735|hu_hu|FALSE|FALSE (ssRNA)
RNA: GGGAGUUCUACAGUCCGACGAUCAAGGACAUUAUUACACCUUAUUAAAACUUCACCCAGAUGUCCAGACAAAGCUCCAUCUAUGUAUUCUUCUGUAUUUGCAAGCUGCAUGUUCAUGUAGCCAUCUACAGAUACCAGAUAGCCCAACAGAGGAUUGAGCAUCA

target: T1, UNK ZnF1-3 (human, UniProt Q9C0B0 31-174); assay: nsRBNS (natural sequence RNA bind-n-seq); RBNS binding buffer (assumed for nsRBNS): 25 mM Tris pH 7.5, 150 mM KCl, 3 mM MgCl2, 0.01% Triton X-100, 500 ug/ml BSA, 20 U/ml SUPERase-In, 4 C; UNK is unkempt and MSI1 is Musashi-1; names of the RNAs are library labels; protein concentration not given here; high values mean tight binding
T1 sequence: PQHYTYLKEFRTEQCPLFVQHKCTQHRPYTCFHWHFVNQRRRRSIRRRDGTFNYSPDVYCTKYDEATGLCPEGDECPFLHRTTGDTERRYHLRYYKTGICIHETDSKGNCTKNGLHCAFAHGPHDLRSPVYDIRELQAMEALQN

Row | Binder | binding signal
1 | B1 | 0.758 enrichment R
2 | B2 | 1.48 enrichment R
3 | B3 | 1.13 enrichment R
4 | B4 | 1.02 enrichment R
5 | B5 | 3.03 enrichment R
6 | B6 | 0.473 enrichment R
7 | B7 | 0.75 enrichment R
8 | B8 | 0.997 enrichment R
9 | B9 | 1.11 enrichment R
10 | B10 | 1.28 enrichment R
11 | B11 | 0.794 enrichment R
12 | B12 | 1.66 enrichment R
13 | B13 | 0.721 enrichment R
14 | B14 | 0.574 enrichment R
